Screening data from PubChem BioAssay.
VACV mCherry inh = vaccinia inhibition (mCherry reporter); Vaccinia virus mCherry reporter infection, fluorescence; Potency, µM (top dose mostly 36.5 µM), hits mostly inhibitors; hit rate 0.63% among 310,000; calls by dose curve; tested in A549 cells; further: nearly all actives have a fitted effect of over 35% in size
HCV inhibitor = inhibitors of hepatitis C virus infection; Huh7.5.1 HCVcc-Cre infection, luciferase reporter, 44 h; Potency, µM (titrated, usually from 41.8 µM), actives largely listed as inhibitors; hit rate 3.4% among 340,000; active means well fitted inhibition curve with a large enough effect; inconclusive means small, poorly fitted or top-dose-only effect, or another doubt; inactive means no such curve, though single readings can be large or run the other way
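Cells (1,000/well) were plated 4 h before compound, then infected with HCVcc-Cre virus (~0.5 moi). After 44 h further culture, infection was read as luciferase luminescence following a 15 min substrate incubation at room temperature.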
VACV Venus inh = vaccinia inhibition (Venus reporter); Vaccinia virus Venus reporter expression, fluorescence; Potency, µM (titrated, usually from 36.5 µM), actives largely listed as inhibitors; hit rate 0.46% among 330,000; AID 720580; calls by dose curve; tested in A549 cells; further: nearly all actives have a fitted effect of over 30% in size
HCMV inh = human cytomegalovirus inhibition. HFF cells, HCMV-luciferase reporter, 72 h; active compounds read low. activity change, negative = inhibition, % at 57.5 µM. hit rate 4.5% among 410,000. AID 1259415; in the data active means activity change below about -60%; inconclusive means no clear call, values can overlap the other calls; inactive means above about -39%
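Human foreskin fibroblasts infected with luciferase-reporter HCMV at MOI 1 PFU/cell, compounds at two doses. Luciferase measured 72 h post infection; normalized to buffer-only basal and Salinomycin (10uM) controls.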
FMDV inh = foot and mouth disease virus antiviral activity; FMDV antiviral cell-based qHTS; hit rate 1.2% among 410,000; Potency, µM (highest dose often 57.9 µM), actives largely listed as inhibitors; calls by dose curve; tested in HEK293T cells; further: read-out not given here; nearly all actives have a fitted effect of over 45% in size
Large screens that a line does not name were inactive. Only some compounds are listed: those with a hit (about 7.3% of all), similar ones and a draw of the others.

COC1C=CC=C(C)C(=O)NC2=CC(=O)C(N)=C(CC(C)CC(OC)C(O)C(C)C=C(C)C1OC(N)=O)C2=O (configuration not stated)	VACV mCherry inh inconclusive, HCV inhibitor inconclusive, HCMV inh -97.5, FMDV inh 10µM
C=CCn1c(SCC(=O)NCC)nnc1-c1cc2c(s1)CCC(CC)C2 (configuration not stated)	HCV inhibitor inconclusive, HCMV inh -68
CCc1ccc(CN(Cc2ccco2)c2cnc(S(C)(=O)=O)nc2C(=O)Nc2ccc(C)c(Cl)c2)cc1	none (no result: HCV inhibitor)
CN(Cc1ccccc1)S(=O)(=O)c1nnc(NC(=O)c2ccccc2Cl)s1	none (no result: HCV inhibitor)
CC(=O)/C(N=Nc1ccc2c(c1)OCCO2)=C(\C)O	HCMV inh -71, FMDV inh 1.3µM (no result: VACV mCherry inh, VACV Venus inh)
Cc1ccc(C(=O)N(Cc2nc(-c3ccc(C)cc3)no2)C(C)C)cc1	none
CCn1ncc(C2=NOC(C(=O)Nc3c(C)nn(Cc4ccc(F)cc4)c3C)C2)c1C (configuration not stated)	HCV inhibitor inconclusive, HCMV inh -61
O=C(N/N=C(\Cc1ncc[nH]1)c1ccccc1)c1ccncc1	VACV mCherry inh 10µM, HCV inhibitor inconclusive, VACV Venus inh inconclusive, HCMV inh -91
Cc1ccc(OCC(=O)Nc2ccccc2C(=O)OCc2cc(=O)n3c(C)csc3n2)cc1	none (no result: HCV inhibitor)
COc1ccc(C2C(C#N)=C(N)N(c3sc4c(c3C#N)CCCC4)C3=C2C(=O)CC(C)(C)C3)cc1 (configuration not stated)	HCV inhibitor 7.9µM (no result: VACV mCherry inh, VACV Venus inh, HCMV inh)
Cc1ccccc1-n1c(SCc2ccccn2)nc2n[nH]c(C)c2c1=N	HCV inhibitor 11µM, VACV Venus inh inconclusive (no result: VACV mCherry inh)
O=C(c1ccc(S(=O)(=O)Nc2ccc(F)cc2)cc1)N1CCN(c2ccccn2)CC1	HCV inhibitor inconclusive, HCMV inh -80.4
COc1cc(NC(=O)c2ccc(C)cc2)c(OC)cc1NC(=O)CN1CCCCC1	HCV inhibitor inconclusive
Cc1ccc(-n2c(O)c(/C=C3/C(c4ccccc4)=Nc4ccccc43)c(=O)[nH]c2=O)cc1	HCV inhibitor inconclusive, FMDV inh inconclusive
CN(C)CCNc1ccc(CO)c2oc3ccc(O)cc3c(=O)c12	VACV mCherry inh inconclusive, HCV inhibitor inconclusive, VACV Venus inh 10µM, HCMV inh -99
Cc1oc(-c2ccccc2F)nc1CS(=O)(=O)CC(=O)N1CCCCCC1	VACV mCherry inh inconclusive
COc1cc(NC(=O)CC(C)n2nc(C)cc2C)cc(OC)c1 (configuration not stated)	none (no result: HCV inhibitor)
Cc1ccc(-c2csc(=Nc3ccccc3)n2CCCO)cc1	FMDV inh 32µM (no result: HCV inhibitor)
Cc1ccccc1-n1c(SCC(=O)N2CCOCC2)nc(O)c(Cc2ccccc2)c1=O	none
COC(=O)C1=C(C)N=C2SC(C)C(=O)N2C1c1ccc(C(=O)OC)cc1 (configuration not stated)	HCMV inh -88
CNc1cccc2c1C(=O)c1ccccc1C2=O	HCV inhibitor 13µM
COc1ccccc1-n1c(Cc2cccc3ccccc23)nnc1SCC(=O)O	none (no result: VACV mCherry inh, HCV inhibitor, VACV Venus inh, FMDV inh)
O=C(Nc1nc(-c2cccs2)cs1)c1ccc(Cl)cc1	HCV inhibitor inconclusive
COc1ccc(-c2csc(Nc3ncccc3C)n2)cc1	HCV inhibitor inconclusive, VACV Venus inh inconclusive
COc1ccc(-n2c(CNC(=O)c3ccc(OC)cc3OC)nnc2SC)cc1	none (no result: HCV inhibitor, HCMV inh)
CCC(Oc1ccccc1)C(=O)Nc1ccc(OCc2cc(=O)n3ccc(C)cc3n2)cc1 (configuration not stated)	none (no result: HCV inhibitor)
CCCNC(=O)C1(C)CCN(C(=O)c2ccccc2OC)C1 (configuration not stated)	none (no result: HCV inhibitor)
CN1CCc2nc(NC(=O)COc3ccc4ccccc4c3)sc2C1	HCV inhibitor inconclusive, HCMV inh -82
O=C(Nc1ccc(F)cc1)N[C@H]1CC[C@@]23CCCN2C(=O)CCC[C@H]3C1Cc1ccccc1 (some centres not stated)	none (no result: VACV mCherry inh, HCV inhibitor, VACV Venus inh, FMDV inh)
Cc1ccc(-c2nnc(SCC(=O)N/N=C/c3c(C)nn(-c4ccccc4)c3C)n2-c2ccccc2)cc1	HCV inhibitor 11µM
Cc1cccc(C)c1OCc1nc2c3cnn(-c4cccc(F)c4)c3ncn2n1	none (no result: HCV inhibitor)
CCc1ccc(-c2cc3c(=O)n(CC(=O)N4CCCC4)nc(C)n3n2)cc1	none
O=C1COc2ccccc2N1Cc1c(F)cccc1Cl	HCMV inh -63 (no result: VACV mCherry inh, VACV Venus inh)
Cc1ccc(CS(=O)(=O)c2ncc(Cl)c(C(=O)Nc3ccc(OC(F)F)cc3)n2)cc1	HCV inhibitor inconclusive, HCMV inh -110.8, FMDV inh 25.1µM
CC(C)N1CCc2c(sc(NC(=O)c3ccc(S(=O)(=O)N(C)C4CCCCC4)cc3)c2C(N)=O)C1	none (no result: HCV inhibitor)
CN(C)c1ccc(Nc2nc(N)c3ccccc3n2)cc1	VACV mCherry inh inconclusive, HCV inhibitor inconclusive, FMDV inh 7.1µM
COc1nnc(-c2ccc(N3CCCCC3)c(NC(=O)c3ccccc3)c2)c2ccccc12	VACV mCherry inh inconclusive, VACV Venus inh inconclusive, FMDV inh 8.9µM (no result: HCV inhibitor)
CC(C)C(=O)N1CCN(c2ccc(NC(=O)c3ccc4c(c3)OCCO4)cc2)CC1	none
Cc1ccc(C)c(C(=O)CSc2nc3ccccc3c(=O)[nH]2)c1	HCMV inh -66
COC(=O)C1=C(C)N(Cc2ccccc2)C(=NCc2ccc(OC)cc2)N[C@H]1c1cccc(F)c1	VACV mCherry inh inconclusive, VACV Venus inh inconclusive, HCMV inh inconclusive, FMDV inh inconclusive
O=C(Nc1ccc(N2CCN(c3ccc(C(F)(F)F)cn3)CC2)nc1)c1cccs1	HCMV inh inconclusive, FMDV inh inconclusive
C=CCn1c(-c2ccc(OC)cc2)csc1=Nc1c(C)n(C)n(-c2ccccc2)c1=O	HCV inhibitor inconclusive, VACV Venus inh inconclusive, HCMV inh inconclusive, FMDV inh 22µM (no result: VACV mCherry inh)
COC(=O)C1=Nc2ccccc2/C1=C\c1c(O)n(-c2cc(OC)ccc2OC)c(=O)[nH]c1=O	HCV inhibitor inconclusive
Cc1ccc(S(=O)(=O)N2CCN(C(=O)c3cc(=O)[nH]c4ccccc34)CC2)c(C)c1	HCV inhibitor 14µM, FMDV inh inconclusive (no result: VACV mCherry inh, VACV Venus inh)
CCc1cc(C(=O)NNC(=O)CCl)sc1C	HCMV inh -64 (no result: VACV mCherry inh, VACV Venus inh)
CCOc1cc(/C=C/C(=O)OCC(=O)NC2CCS(=O)(=O)C2)ccc1OCc1ccccc1 (configuration not stated)	HCV inhibitor 12.6µM
CCOC(=O)N1CCN(C(=O)CN(C)S(=O)(=O)c2ccc(Cl)cc2)CC1	none
O=c1c2ccccc2nc2n1C(CSCc1ccc(Cl)cc1)CS2 (configuration not stated)	HCV inhibitor 10µM, VACV Venus inh inconclusive, HCMV inh inconclusive, FMDV inh inconclusive (no result: VACV mCherry inh)
C/C(=N\N1CCN(Cc2ccc(Cl)cc2)CC1)c1ccc([N+](=O)[O-])cc1	HCV inhibitor 11.2µM, FMDV inh inconclusive
CC(C)C(=O)N1CCC1(C)C(=O)Nc1nc2ccccc2[nH]1 (configuration not stated)	none (no result: HCV inhibitor)
Cc1cc(N2CCN(C)CC2)n2nc(-c3ccc(Cl)cc3)nc2n1	VACV mCherry inh 7.9µM, VACV Venus inh inconclusive
Cc1cc(C(=O)COC(=O)c2cccc(NS(C)(=O)=O)c2)c(C)n1CC1CCCO1 (configuration not stated)	HCV inhibitor inconclusive, FMDV inh 11.2µM
c1cncc(-c2nc(NCC3COc4ccccc4O3)c3ccccc3n2)c1 (configuration not stated)	VACV mCherry inh inconclusive, HCV inhibitor 11µM, VACV Venus inh 11µM, FMDV inh 22µM
CCCCNC(=O)CSc1nc2cc3c(cc2c(=O)n1CCCCCC(=O)NCc1ccc(OC)cc1)OCO3	none (no result: HCV inhibitor)
CN(C)S(=O)(=O)N1CCCC(C(=O)c2ccc(-c3ccccc3)c(F)c2)C1 (configuration not stated)	HCV inhibitor 22µM (no result: VACV mCherry inh, VACV Venus inh)
